The results in this text go back to PubChem BioAssay AID1671190 (National Center for Advancing Translational Sciences (NCATS), 2021).

Several values for one entry are separate records, joined by “and”; a condition that tells them apart may be missing. Identical values can stand only once. The campaign covered roughly 580,000 compounds. About 6,100 (1.1%) were called active. A call without a number means that no potency is given here. Roughly 15% stayed inconclusive and do not appear here. Calls come from the whole dose curve; as a rule, active = well fitted inhibition curve with a large enough effect; inconclusive = small, poorly fitted or top-dose-only effect, or another doubt; inactive = no such curve, though single readings can be large or run the other way. The sample as a whole holds a higher share of actives than the screen did.
Potency is the fitted concentration of half-maximal effect.

Polyunsaturated fatty acid lipoxygenase ALOX12 (Homo sapiens), sequence (P18054 whole entry, looked up): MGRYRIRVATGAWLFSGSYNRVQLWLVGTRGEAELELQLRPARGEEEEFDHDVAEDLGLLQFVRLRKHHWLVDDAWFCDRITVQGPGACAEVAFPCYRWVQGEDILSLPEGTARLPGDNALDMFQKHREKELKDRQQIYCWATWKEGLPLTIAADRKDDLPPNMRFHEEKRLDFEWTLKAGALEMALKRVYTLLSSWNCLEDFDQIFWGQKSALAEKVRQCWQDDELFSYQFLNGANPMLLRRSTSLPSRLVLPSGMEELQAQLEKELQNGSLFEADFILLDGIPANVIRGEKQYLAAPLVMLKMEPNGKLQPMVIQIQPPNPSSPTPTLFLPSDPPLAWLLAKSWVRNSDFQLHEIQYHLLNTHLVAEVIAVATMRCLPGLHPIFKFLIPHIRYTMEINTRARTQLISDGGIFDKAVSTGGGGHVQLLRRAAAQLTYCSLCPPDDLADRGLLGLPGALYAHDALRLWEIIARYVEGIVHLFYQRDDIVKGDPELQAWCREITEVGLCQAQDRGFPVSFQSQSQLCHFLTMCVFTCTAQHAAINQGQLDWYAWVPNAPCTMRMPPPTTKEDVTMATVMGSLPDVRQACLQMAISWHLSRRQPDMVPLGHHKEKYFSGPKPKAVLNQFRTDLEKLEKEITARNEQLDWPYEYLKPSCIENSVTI

The assay has as its target Polyunsaturated fatty acid lipoxygenase ALOX12 (Homo sapiens) (UniProt P18054). Nature of the assay: Primary qHTS assay for inhibitors of human arachidonate 12S-lipoxygenase (ALOX12): Round 2. The settings on record: purified 12hLO, xylenol orange hydroperoxide absorbance; series mostly up to 108 µM. Summed up: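 Purified human 12hLO at 150 nM in 25 mM Hepes, 0.01% Triton X-100, pH 7.0, preincubated 15 min at room temperature with compound. Reaction started with 40 uM arachidonic acid, 30 min at room temperature. Hydroperoxide measured by Fe-xylenol orange, 573/405 nm absorbance ratio.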
In general terms: In qHTS, concentration-response curves come from the screen itself.
Turning to `c1ccc([C@@H]2CNC[C@H]2COCC2CC2)nc1`, the Potency entry was “inactive”.

Take `COc1ccc(NC(C)=O)cc1NC(=O)c1nc(-c2ccccc2)oc1C`: the Potency result was “inactive”. Take `CCCC1CCC(c2ccc(-c3ccc(CC)cn3)cc2F)CC1` (centres undefined): the Potency result is “inactive”.

On to `Cc1ccc(-c2c3c(=O)n(C)c(=O)n(C)c3cn2-n2cnnc2)cc1`, for which the Potency entry was “inactive”. Take `Cc1ccc(NC(=O)CCC2CCCC2)c(C)c1`: the Potency entry was “inactive”. The result for `N#CC1(NC(=O)COC(=O)Cc2n[nH]c(=O)c3ccccc23)CCCCC1` reads “inactive”; that for `CC(C)c1cccc(NC(=O)Cc2n[nH]c(=O)c3ccccc23)c1`, “inactive”. Take `COCCN1CCCC(c2[nH]ccc2C(=O)NCCc2c[nH]c3ccccc23)C1` (centres undefined): the Potency result is “inactive”.

For the compound `Cc1ccc2nc(-c3ccco3)c(Cc3cccc(Cl)c3)n2c1`, the Potency is 25.1 µM (active). As for `COc1ccc(S(=O)(=O)Nc2ccc(O)c(Sc3nc4ccccc4s3)c2)cc1`, the Potency is 44.7 µM (active) and 22.4 µM (active). With `COC(=O)C1CCN(c2nc3ccccc3nc2C(C#N)C(=O)NC2CCCC2)CC1` (centres undefined) the entry was “inactive”; with `O=C(COC(=O)/C=C/c1ccc(Cl)cc1)NC1CCS(=O)(=O)C1` (centres undefined), “inactive”. For `S=C(NCCCc1cnc[nH]1)NCCCN(Cc1ccc(Cl)c(Cl)c1)c1ccc(Br)cn1`, the Potency was 22.4 µM (active). With `COc1cc(OC)cc(C(=O)OCC(=O)Nc2c(C)cccc2C(C)C)c1` the entry was “inactive”; with `CCCn1c(SCC(=O)N2CCc3ccccc32)nnc1-c1ccncc1`, “inactive”; with `Cc1nn(CC(O)COc2ccccc2)c(=O)c2ccccc12` (centres undefined), “inactive”.

As to `COCCNC(=S)Nc1cc(S(=O)(=O)N2CCOCC2)ccc1N1CCCCC1`, the Potency was 31.6 µM (active). The result for `COc1ccc(CCC(=O)N2CCCCCCNC(=O)[C@@H]3CCCC[C@@H]32)cc1` reads “inactive”; that for `O=S1(=O)CC(N2CCN(CCO)CC2)CN1Cc1cn(Cc2cccc(Cl)c2)nn1` (centres undefined), 7.08 µM (active); that for `CN(C)[C@H]1CCCCN(C(=O)CC2CCN(Cc3ccccc3)CC2)C1`, “inactive”. For `Nc1ccc(SCCN2C(=O)c3ccccc3C2=O)cc1`, the Potency result was “inactive”.

For the compound `CC(=O)NC(NC(=S)Nc1c(C)n(C)n(-c2ccccc2)c1=O)C(Cl)(Cl)Cl` (centres undefined), the Potency entry was “inactive”. Turning to `CCCCc1ccc(NC(=O)c2cc3c(s2)CCCC3)cc1`, the Potency result is “inactive”.

As for `CC(C)Oc1ccc(-c2cc(C(=O)NCc3ccncc3)c3ccccc3n2)cc1`, the Potency result was “inactive”. The result for `COc1ccc(-c2nn(-c3ccccc3)cc2/C=C\C(=O)Nc2ccc(C(=O)O)cc2)cc1` reads 39.8 µM (active). With `O=C(NCCc1nc2ccccc2[nH]1)c1ccc(N2CCCN(Cc3cccc(F)c3)C2=O)cc1` the entry was “inactive”; with `Cc1ccccc1OCCN(C)Cc1cc(=O)oc2cc(O)ccc12`, “inactive”. The result for `CN(c1ccccc1)S(=O)(=O)c1ccc(NC(=O)COc2ccccc2)cc1` reads “inactive”.

`NC(=O)c1c(Nc2nc3c(F)cccc3s2)sc2c1CCCC2`: the Potency is 28.2 µM (active). With `CCN(C1CCCCC1)S(=O)(=O)c1ccc(C(=O)Nc2ccc(Cl)c3ncsc23)cc1` the entry was “inactive”.

Take `Cc1oc(-c2ccccc2)nc1C(=O)NC(C1CC1)C1CC1`: the Potency entry was “inactive”. With `CCc1ccc(-c2cc(C(=O)NCc3ccco3)c3ccccc3n2)s1` the figure was 17.8 µM (active) and 35.5 µM (active); with `COC(=O)C1=C(C)Nc2nc3ccccc3n2C1c1cc(OC)c(O)c(OC)c1` (centres undefined), “inactive”; with `O=C(NCCNC(=O)C1CC1)c1c[nH]c2ccccc12`, “inactive”. With `Cc1cccc(NC(=O)c2ccccc2NC(=O)CN2CCN(S(=O)(=O)c3cccs3)CC2)c1` the entry was “inactive”.

As to `CCCCCCN1CCN(C2CN(Cc3cn(Cc4ccc(F)cc4)nn3)S(=O)(=O)C2)CC1` (centres undefined), the Potency result was “inactive”.

Regarding `CCc1cccc(NC(=O)c2cccc(S(=O)(=O)N3CCOCC3)c2)c1`, the Potency result is “inactive”. With `CC(C)NC(=S)NN=C1CCCCCCCCCCC1` the figure was 35.5 µM (active); with `CCc1ccccc1NC(=O)CSc1nc2c(=O)[nH]cnc2n1CC`, “inactive”. As for `CC[n+]1c(C)n(-c2ccccc2)c2ccc(NC(C)=O)cc21`, the Potency is 39.8 µM (active). The result for `COc1ccccc1NC(=O)c1cc2c(OC)c(OC)c(OC)cc2[nH]1` reads “inactive”. The result for `COc1cccc(CN2Cc3cc(NC(=O)Cc4cccs4)ccc3OC(C)C2=O)c1OC` (centres undefined) reads “inactive”. The result for `O=C(Nc1ccc(F)c(F)c1)c1nc2ccccc2nc1N1CCOCC1` reads “inactive”; that for `CCn1cc(C#N)c(=O)n(Cc2noc(-c3ccc(Cl)cc3)n2)c1=O`, “inactive”; that for `COc1ccc(-c2nc3cnccn3c2NC2CCCCC2)cc1-c1cccc(Cl)c1`, 7.94 µM (active). As for `COC(=O)c1ccc2c(c1)nc1n2[C@@H](CNCc2cccc(OC)n2)COC1`, the Potency result was “inactive”. The result for `CCOC(=O)CSc1ncn(-c2nc(NC(C)(C)C)nc(N(C)C)n2)n1` reads “inactive”; that for `CCCN(C1CCS(=O)(=O)C1)S(=O)(=O)c1ccc(OC)cc1` (centres undefined), “inactive”. With `CN(CC(=O)NC(C)(C)C)Cc1cccc2cccnc12` the entry was “inactive”; with `O=C(Cc1cccc(Cl)c1)N1CCC(c2nn(-c3ccc(Cl)cc3)c(=O)[nH]2)CC1`, 20 µM (active); with `CCc1cccc(NC(=O)CC(C)C)c1`, “inactive”. With `O=C1Cc2cc(-c3csc(Nc4ccc(F)cc4)n3)ccc2N1` the entry was “inactive”; with `CCc1nn2c(=O)cc(CNc3cc(F)ccc3F)nc2s1`, “inactive”; with `CCCCS(=O)(=O)CCCCCO`, “inactive”. On to `COCCN1C(=O)C(=O)/C(=C(/O)c2ccc(S(=O)(=O)N3CCCCC3)cc2)C1c1ccc(OC)c(OC)c1` (centres undefined), for which the Potency is 14.1 µM (active). For the compound `C=C(Br)CNCc1ccccc1`, the Potency entry was “inactive”. With `O=C(Nc1ccc2nc(N3CCCC3)sc2c1)c1ccc(F)cc1` the entry was “inactive”. As for `Cc1ccc(S(=O)(=O)C(C#N)c2nc3ccccc3nc2N2CCCC2)cc1C` (centres undefined), the Potency entry is “inactive”. The result for `Cc1cccc(-n2nc(-c3c(C)nc4scc(CC(=O)NCCC(C)C)n4c3=O)cc2C)c1C` reads “inactive”. For `CCN(CC)CCNc1ncnc2c1cnn2-c1cc(Cl)ccc1C`, the Potency entry was “inactive”. The result for `CC1CCCC(NC(=O)c2c(F)cccc2F)C1C` (centres undefined) reads “inactive”. `Fc1ccc(NCC23CC4CC(CC(C4)C2)C3)cc1`: the Potency entry is “inactive”. On to `COCCn1c(=O)c2c(nc(-n3nc(C)cc3C)n2Cc2ccccc2)n(C)c1=O`, for which the Potency entry was “inactive”. With `COc1ccc(C2CCCCCN2C(=O)CCn2ncc(=O)c3ccccc32)cc1` (centres undefined), the Potency result is “inactive”. In the case of `CC(C)c1ccc(C2CC(=O)N3CN(C4CCCCC4)CSC3=C2C#N)cc1` (centres undefined), the Potency is 17.8 µM (active). With `CNC(=O)C(C)(C)N1CCC[C@H]1C(=O)N(C)Cc1ccccc1` the entry was “inactive”. Regarding `O=C(CN1CCN(Cc2ccc(Cl)cc2)C1=O)NCc1ccc(F)cc1`, the Potency entry is “inactive”. Take `COc1ccc(-c2nnc(SC(=O)N3c4ccccc4Sc4ccccc43)o2)cc1`: the Potency was 8.91 µM (active). `Cc1csc(NC(=O)CCc2ncc(-c3ccc(Cl)cc3Cl)o2)n1`: the Potency result is “inactive”.
